# Several values for one entry are separate records, joined by “and”; a condition that tells them apart may be missing. Equal entries are not always repeated. For part of these data: Potency and affinity values are given separately. More than one record can exist for a structure, and the calls need not agree. Activity calls are given as the source filed them.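 How the source made its calls, unless noted: active means compounds whose cell count with miR-34 switched on is under 0.7 times the count with it off; inactive means the rest.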
# Columns and labels:
# [1] = polyglutamine-triggered caspase-3 activation inhibitors, cell-based (AID 1583); conditions: polyglutamine-induced caspase-3 activation, cell assay; stronger effect = higher value;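 tested at 10 µM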
# [2] = suppressors of polyQ aggregation in yeast, 75Q-TubU reporter (AID 1593); conditions: Yeast 75Q polyglutamine aggregation reporter
# [3] = rescue of polyQ-huntingtin neuronal dysfunction in worms, whole organism, C. elegans mechanosensory neurons, N-terminal huntingtin (AID 1599); conditions: touch response, stronger effect = higher value
# [4] = inhibitors of mitochondrial cytochrome c release, biochemical, purified mitochondria (AID 1603); conditions: stronger effect = lower value;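 further: mouse liver mitochondria challenged with calcium chloride; signal normalized to the plate average as 100%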
# [5] = inhibitors of polyQ protein aggregation (AID 1604); conditions: polyglutamine-induced protein aggregation inhibition assay; stronger effect = higher value; tested at 2.5 µM
# [6] = enhancers of glutamate uptake in motor neurons, MN-1 cell line (AID 1612); conditions: MN-1 motor neuron cells, stronger effect = higher value;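 further: tested at 1 µM final; 0% = mean of DMSO vehicle wells on each plate; positive means more glutamate uptake than control and negative means less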
# [7] = reducers of polyQ inclusions in PC12 cells, cell-based, NGF-treated PC12, GFPQ80 (AID 1614); conditions: PC12 NGF-treated GFP-polyQ80 inclusion reduction;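 further: lower means fewer inclusions and 0 means no inclusions at all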
# [8] = suppressors of polyglutamine aggregation in yeast, 75Q-TubH (AID 1616); conditions: S. cerevisiae 75Q-TubH polyglutamine aggregation suppression; stronger effect = higher value
# [9] = liver-stage malaria parasite growth inhibition, primary screen, cell-based, HepG2, luciferase luminescence, HepG2 viability (AID 624349; in the data active means parasite load remaining mostly below about 12%, no sharp cut-off; inactive means mostly above about 10%;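 further: 100% = mean of DMSO negative control wells on the same plate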); conditions: P. berghei liver stage in HepG2, luciferase luminescence, concentration not given here; parasite load remaining: stronger effect = lower value; viability: measured here: HepG2 viability without parasites
# [10] = target: 6-phosphogluconate dehydrogenase, decarboxylating (Homo sapiens) (UniProt P52209); assay: 6PGD enzyme inhibitors, primary screen, biochemical, human, recombinant enzyme, NADPH absorbance (AID 1159550;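 active means at least 20% inhibition of 6-phosphogluconate dehydrogenase activity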); conditions: recombinant 6PGD, NADPH absorbance 341 nm; at 10 µM; stronger effect = higher value
# [11] = differential killing of epithelial or mesenchymal cells, primary screen, imaging, PC-3E GFP, TEM4-18 mCherry, co-culture (AID 1345086;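 active means compounds killing one labelled cell type while sparing the other, by normalised counts and ratio limits, not self-fluorescent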;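 on all read-outs here: cells exposed to compound for 72 h before imaging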;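 on red/green cell ratio (normalised): normalised mesenchymal count divided by normalised epithelial count so high means epithelial killing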); conditions: imaging cell counts, at 1 µM; for red/green cell ratio (normalised): actives lie on both sides, counts scaled to control wells, 1 = unselective
# [12] = sensitizers of A549 cells to miR-34 induction, primary screen, imaging, A549 dox-inducible miR-34, nuclei and caspase counts (AID 1347080); conditions: A549 miR-34 inducible, Hoechst nuclei count, 48 h
# [13] = survival rescue of mitochondrial mutant cells in low glucose, primary screen, MELAS cybrids, Rieske KO mouse fibroblasts, CellTiter-Glo (AID 1508586;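 active means mean z-score across replicates of 1.96 or higher in either the MELAS or the Rieske mutant cell line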;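 further: z relative to plate mean and SD of compound and empty wells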)
# [14] = target: NAD(+) hydrolase SARM1 (Homo sapiens) (UniProt Q6SZW1); assay: SARM1 TIR NADase inhibitors, cell lysate, NAD-Glo luminescence (AID 1508614;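 active means compound whose remaining NAD level is above about 45 nM, limit read from the data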); conditions: SAM-TIR HEK293T lysate NADase, at 1 µM, stronger effect = higher value
# [15] = target: Mitogen-activated protein kinase 7 (Homo sapiens) (UniProt Q13164); assay: ERK5 transactivation activators in reporter cells, primary screen, cell-based, HTS (AID 1508626;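 active means luciferase signal above three times the same-plate solvent-only control wells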;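 further: luciferase driven by Gal4-ERK5 fusion binding five Gal4 sites before minimal TATA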); conditions: HeLa Gal4-ERK5 transactivation, 18 h, at 5 µM, stronger effect = higher value
# [16] = circadian clock period modulators, cell-based, LOPAC library, luminescence reporter (AID 2774; call rule not given here;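 further: values are relative to mean of DMSO wells on each plate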); conditions: circadian reporter cells, at 7 µM, actives lie on both sides
# [17] = hESC survival regulators, cell-based (AID 493140; call rule not given here;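 further: cells exposed to compounds for four days before counting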); conditions: human embryonic stem cell survival screen; stronger effect = higher value
# [18] = phospholipid biosynthesis inhibitors in animal cells, primary screen, cell-based, LOPAC library, screen 4 (AID 1347384; call rule not given here); conditions: phospholipid biosynthesis inhibition screen, at 10 µM
# [19] = viability rescue of complex I mutant cybrids, primary screen, cell-based, galactose medium, ATP luminescence (AID 1645843;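 active means z-score of at least 1.8 in each of two replicates, scored against plate mean and spread of sample wells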;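 further: positive z means more ATP and so rescue of galactose-driven cybrid death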); conditions: complex I mutant cybrid cells, 72 h, stronger effect = higher value
# [20] = measured here: epithelial PC-3E GFP cell survival
# [21] = measured here: mesenchymal TEM4-18 mCherry cell survival
# [22] = stronger effect = lower value, cell number ratio, induced over uninduced
# [23] = measured here: relative caspase fold change +Dox/-Dox
# [24] = measured here: total cells with miR-34 induction, stronger effect = lower value
# [25] = measured here: total cells without miR-34 induction
# [26] = MELAS cybrid survival, CellTiter-Glo 48 h, stronger effect = higher value
# [27] = Rieske KO mouse fibroblast survival, CellTiter-Glo 72 h
# 6-phosphogluconate dehydrogenase, decarboxylating (Homo sapiens), sequence (P52209 whole entry, looked up): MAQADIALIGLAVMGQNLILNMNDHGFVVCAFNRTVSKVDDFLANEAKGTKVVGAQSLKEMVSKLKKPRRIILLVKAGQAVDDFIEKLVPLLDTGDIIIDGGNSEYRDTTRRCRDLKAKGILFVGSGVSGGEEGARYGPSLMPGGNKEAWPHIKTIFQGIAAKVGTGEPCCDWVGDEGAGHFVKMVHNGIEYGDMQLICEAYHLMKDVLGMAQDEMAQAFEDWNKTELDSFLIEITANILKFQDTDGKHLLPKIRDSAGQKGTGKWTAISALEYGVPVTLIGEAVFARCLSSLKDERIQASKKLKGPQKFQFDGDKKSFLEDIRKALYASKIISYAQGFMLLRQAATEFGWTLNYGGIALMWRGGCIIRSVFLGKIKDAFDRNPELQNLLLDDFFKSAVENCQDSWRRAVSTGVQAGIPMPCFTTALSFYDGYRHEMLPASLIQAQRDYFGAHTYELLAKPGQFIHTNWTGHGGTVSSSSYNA
# Mitogen-activated protein kinase 7 (Homo sapiens), sequence (Q13164 whole entry, looked up, the tested form may be a part): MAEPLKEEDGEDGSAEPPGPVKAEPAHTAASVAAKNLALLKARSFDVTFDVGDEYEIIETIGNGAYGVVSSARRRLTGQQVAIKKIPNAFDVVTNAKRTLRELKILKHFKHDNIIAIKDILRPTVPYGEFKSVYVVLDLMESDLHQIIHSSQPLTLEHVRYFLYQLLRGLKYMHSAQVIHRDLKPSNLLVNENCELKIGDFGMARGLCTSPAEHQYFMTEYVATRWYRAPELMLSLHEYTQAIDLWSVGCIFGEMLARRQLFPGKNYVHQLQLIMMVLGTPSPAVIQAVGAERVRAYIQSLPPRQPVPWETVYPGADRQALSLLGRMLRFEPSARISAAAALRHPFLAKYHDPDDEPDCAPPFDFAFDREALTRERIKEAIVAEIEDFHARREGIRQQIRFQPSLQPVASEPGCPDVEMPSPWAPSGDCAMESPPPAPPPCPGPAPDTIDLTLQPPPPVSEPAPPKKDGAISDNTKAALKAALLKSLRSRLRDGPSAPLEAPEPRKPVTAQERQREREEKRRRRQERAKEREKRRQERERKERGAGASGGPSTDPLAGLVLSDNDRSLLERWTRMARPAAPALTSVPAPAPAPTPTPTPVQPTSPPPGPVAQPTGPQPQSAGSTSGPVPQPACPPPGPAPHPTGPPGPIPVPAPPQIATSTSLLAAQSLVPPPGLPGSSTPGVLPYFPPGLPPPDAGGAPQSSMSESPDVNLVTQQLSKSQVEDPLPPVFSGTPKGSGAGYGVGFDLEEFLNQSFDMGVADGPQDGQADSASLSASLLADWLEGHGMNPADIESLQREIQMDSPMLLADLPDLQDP
# NAD(+) hydrolase SARM1 (Homo sapiens), sequence (Q6SZW1 whole entry, looked up, the tested form may be a part): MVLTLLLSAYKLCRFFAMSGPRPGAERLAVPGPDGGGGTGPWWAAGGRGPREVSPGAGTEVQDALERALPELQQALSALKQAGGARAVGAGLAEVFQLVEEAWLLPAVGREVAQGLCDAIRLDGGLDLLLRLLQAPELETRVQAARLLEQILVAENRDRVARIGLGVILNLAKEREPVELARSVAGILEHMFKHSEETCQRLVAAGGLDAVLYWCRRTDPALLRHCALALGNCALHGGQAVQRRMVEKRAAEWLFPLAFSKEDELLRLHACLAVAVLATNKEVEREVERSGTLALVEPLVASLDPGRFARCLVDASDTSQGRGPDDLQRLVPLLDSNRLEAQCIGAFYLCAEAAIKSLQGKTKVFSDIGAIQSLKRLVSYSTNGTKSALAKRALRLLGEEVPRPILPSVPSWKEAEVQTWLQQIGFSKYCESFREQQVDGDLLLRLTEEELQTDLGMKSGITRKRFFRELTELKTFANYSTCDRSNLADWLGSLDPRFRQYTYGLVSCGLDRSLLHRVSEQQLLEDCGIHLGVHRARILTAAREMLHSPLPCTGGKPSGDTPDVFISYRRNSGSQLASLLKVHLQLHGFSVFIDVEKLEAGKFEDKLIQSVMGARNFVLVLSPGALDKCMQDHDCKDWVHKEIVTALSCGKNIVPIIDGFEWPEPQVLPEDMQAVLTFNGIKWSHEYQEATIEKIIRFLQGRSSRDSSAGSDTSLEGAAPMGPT
structure (smiles),measurement,setting,value
CC[C@H]1OC(=O)[C@H](C)[C@@H](O[C@H]2C[C@@](C)(OC)[C@@H](O)[C@H](C)O2)[C@H](C)[C@@H](O[C@@H]2O[C@H](C)C[C@H](N(C)C)[C@H]2O)[C@](C)(O)C[C@@H](C)C(=O)[C@H](C)[C@@H](O)[C@]1(C)O,inhibition,[1],-6% and 7.62% and 29.3%
same,score,[2],1 and 1.46 and 0.46
same,rescue above control,[3],2.19 and 2 and 0.57
same,cytochrome c release ratio,[4],1.13 and 0.65 and 0.96
same,inhibition of aggregation,[5],76.2% and 28.2% and 15.7%
same,glutamate uptake change,[6],-4.4% and 1.02% and 35.1%
same,inclusion score,[7],2
same,aggregation suppression score,[8],0.915 and 1.27 and 0.716
same,parasite load remaining,[9],44.8% (inactive) and 99.9% (inactive) and 62.2% (inactive)
same,viability,[9],44.6% and 74.8% and 115%
same,inhibition,[10],2.57% (inactive) and -12% (inactive)
same,red/green cell ratio (normalised),[11],1.08 (inactive) and 0.76 (inactive)
same,normalised cell number,[11]; [20],0.96 and 0.98
same,normalised cell number,[11]; [21],1.03 and 0.74
same,fold change,[12]; [22],0.923 (inactive) and 0.889 (inactive) and 0.914 (inactive)
same,fold change,[12]; [23],0.947 and 1.27 and 1.04
same,cell count,[12]; [24],7930 and 8750 and 10800
same,cell count,[12]; [25],8590 and 9850 and 11800
same,z-score,[13]; [26],-0.415 (inactive)
same,z-score,[13]; [27],-0.471
same,remaining NAD,[14],85 nM (active) and 10 nM (inactive)
same,luciferase signal,[15],60 AU (inactive)
C1CCc2nnnn2CC1,period change,[16],-0.075 h (inactive)
same,survival,[17],27.4 (inactive)
same,parasite load remaining,[9],23.8% (inactive) and 86.6% (inactive) and 79.3% (inactive)
same,viability,[9],50.2% and 91.9% and 103%
same,inhibition,[10],10.8% (inactive)
same,red/green cell ratio (normalised),[11],1.25 (inactive)
same,normalised cell number,[11]; [20],1.11
same,normalised cell number,[11]; [21],1.38
same,outcome,[18],inactive
same,z-score,[13]; [26],-0.00315 (inactive)
same,z-score,[13]; [27],-0.232
same,remaining NAD,[14],10 nM (inactive)
same,luciferase signal,[15],96 AU (inactive)
same,z-score,[19],0.7 (inactive) and 0.6 (inactive)
COc1ccc(-c2coc3cc(O)ccc3c2=O)cc1,parasite load remaining,[9],260% (inactive)
same,viability,[9],88.5%
same,inhibition,[10],-6.94% (inactive)
same,red/green cell ratio (normalised),[11],0.93 (inactive)
same,normalised cell number,[11]; [20],1.23
same,normalised cell number,[11]; [21],1.14
same,fold change,[12]; [22],0.949 (inactive)
same,fold change,[12]; [23],0.624
same,cell count,[12]; [24],7740
same,cell count,[12]; [25],8150
same,z-score,[13]; [26],-0.217 (inactive)
same,z-score,[13]; [27],0.38
same,luciferase signal,[15],140 AU (inactive)
NC(N)=NC(N)=Nc1ccccc1,inhibition,[1],53.4% and -16.9%
same,score,[2],1.25 and 0.9
same,rescue above control,[3],-3.01 and 7.54
same,cytochrome c release ratio,[4],0.86 and 1.03
same,inhibition of aggregation,[5],72.2% and 69.7%
same,glutamate uptake change,[6],-1.79% and -11.1%
same,inclusion score,[7],2
same,aggregation suppression score,[8],1.39 and 0.87
same,period change,[16],0.065 h (inactive)
same,inhibition,[10],-4.29% (inactive)
same,red/green cell ratio (normalised),[11],0.97 (inactive)
same,normalised cell number,[11]; [20],1.24
same,normalised cell number,[11]; [21],1.2
same,fold change,[12]; [22],1 (inactive) and 0.938 (inactive)
same,fold change,[12]; [23],1.38 and 0.627
same,cell count,[12]; [24],9810 and 9310
same,cell count,[12]; [25],9810 and 9920
same,outcome,[18],inactive
same,z-score,[19],0.085 (inactive) and -0.065 (inactive)
COc1ccc(-c2cc(=O)c3c(O)cc(O)cc3o2)cc1O,inhibition,[10],11.1% (inactive)
same,red/green cell ratio (normalised),[11],0.91 (inactive)
same,normalised cell number,[11]; [20],1.34
same,normalised cell number,[11]; [21],1.22
same,fold change,[12]; [22],0.906 (inactive)
same,fold change,[12]; [23],0.637
same,cell count,[12]; [24],8940
same,cell count,[12]; [25],9870
same,z-score,[13]; [26],-0.264 (inactive)
same,z-score,[13]; [27],0.709
O=c1cc(-c2ccccc2)oc2cc(O)cc(O)c12,inhibition,[1],16.7%
same,score,[2],-0.45
same,rescue above control,[3],1.21
same,cytochrome c release ratio,[4],0.64
same,inhibition of aggregation,[5],83.3%
same,glutamate uptake change,[6],-33.9%
same,aggregation suppression score,[8],0.573
same,survival,[17],11.8 (inactive)
same,parasite load remaining,[9],112% (inactive) and 75% (inactive)
same,viability,[9],98.1% and 69.3%
same,inhibition,[10],13.6% (inactive)
same,red/green cell ratio (normalised),[11],0.89 (inactive)
same,normalised cell number,[11]; [20],1.21
same,normalised cell number,[11]; [21],1.08
same,fold change,[12]; [22],0.807 (inactive) and 0.948 (inactive)
same,fold change,[12]; [23],1.38 and 0.939
same,cell count,[12]; [24],5370 and 8220
same,cell count,[12]; [25],6660 and 8680
same,z-score,[13]; [26],-0.289 (inactive)
same,z-score,[13]; [27],0.583
same,luciferase signal,[15],136 AU (inactive)
COc1cc2c(cc1OC)[C@@H]1C(=O)c3ccc4c(c3O[C@@H]1CO2)C=CC(C)(C)O4,inhibition,[10],-0.416% (inactive)
same,red/green cell ratio (normalised),[11],0.71 (inactive)
same,normalised cell number,[11]; [20],0.9
same,normalised cell number,[11]; [21],0.64
same,luciferase signal,[15],44 AU (inactive)
O=C(/C=C/C=C/c1ccc2c(c1)OCO2)N1CCCCC1,inhibition,[1],-11.5%
same,score,[2],0.85
same,rescue above control,[3],3.18
same,cytochrome c release ratio,[4],0.68
same,inhibition of aggregation,[5],51%
same,glutamate uptake change,[6],10.6%
same,inclusion score,[7],2
same,aggregation suppression score,[8],0.367
same,survival,[17],6.58 (inactive)
same,inhibition,[10],0.86% (inactive)
same,red/green cell ratio (normalised),[11],0.95 (inactive)
same,normalised cell number,[11]; [20],1.26
same,normalised cell number,[11]; [21],1.2
same,fold change,[12]; [22],0.898 (inactive) and 0.941 (inactive)
same,fold change,[12]; [23],1.07 and 2.41
same,cell count,[12]; [24],7720 and 10400
same,cell count,[12]; [25],8590 and 11100
same,remaining NAD,[14],10 nM (inactive)
same,luciferase signal,[15],80 AU (inactive)
O=C(/C=C/c1ccc(O)cc1)c1ccc(O)cc1O,period change,[16],0.18 h (inactive)
same,inhibition,[10],-4.78% (inactive)
same,red/green cell ratio (normalised),[11],1.01 (inactive)
same,normalised cell number,[11]; [20],0.91
same,normalised cell number,[11]; [21],0.91
same,fold change,[12]; [22],1.12 (inactive)
same,fold change,[12]; [23],0.85
same,cell count,[12]; [24],9020
same,cell count,[12]; [25],8080
same,outcome,[18],inactive
same,luciferase signal,[15],80 AU (inactive)
same,z-score,[19],-0.25 (inactive)
O=C(CCc1ccc(O)cc1)c1c(O)cc(O)cc1O[C@@H]1O[C@H](CO)[C@@H](O)[C@H](O)[C@H]1O,parasite load remaining,[9],28.4% (inactive)
same,viability,[9],69.5%
same,inhibition,[10],5.05% (inactive)
same,red/green cell ratio (normalised),[11],1 (inactive)
same,normalised cell number,[11]; [20],0.89
same,normalised cell number,[11]; [21],0.89
same,fold change,[12]; [22],0.867 (inactive)
same,fold change,[12]; [23],1.41
same,cell count,[12]; [24],9120
same,cell count,[12]; [25],10500
same,z-score,[13]; [26],-0.633 (inactive)
same,z-score,[13]; [27],-1.43
same,luciferase signal,[15],28 AU (inactive)
same,z-score,[19],-0.075 (inactive)
O=C1C[C@@H](c2ccc(O)cc2)Oc2cc(O)cc(O)c21,inhibition,[1],11.6%
same,score,[2],1.28
same,rescue above control,[3],-15.8
same,cytochrome c release ratio,[4],1.08
same,inhibition of aggregation,[5],57.7%
same,glutamate uptake change,[6],9.95%
same,inclusion score,[7],2
same,aggregation suppression score,[8],1.04
same,inhibition,[10],-3.37% (inactive)
same,red/green cell ratio (normalised),[11],1.16 (inactive)
same,normalised cell number,[11]; [20],0.96
same,normalised cell number,[11]; [21],1.12
same,luciferase signal,[15],40 AU (inactive)
COc1ccc(-c2coc3cc(O)cc(O)c3c2=O)cc1,inhibition,[1],-2.46%
same,score,[2],1.27
same,rescue above control,[3],4
same,cytochrome c release ratio,[4],2.73
same,inhibition of aggregation,[5],22.4%
same,glutamate uptake change,[6],10.2%
same,aggregation suppression score,[8],1.01
same,inhibition,[10],17.9% (inactive)
same,red/green cell ratio (normalised),[11],0.99 (inactive)
same,normalised cell number,[11]; [20],1.32
same,normalised cell number,[11]; [21],1.3
same,fold change,[12]; [22],0.896 (inactive)
same,fold change,[12]; [23],0.917
same,cell count,[12]; [24],7900
same,cell count,[12]; [25],8810
same,z-score,[13]; [26],-0.162 (inactive)
same,z-score,[13]; [27],-1.4
same,luciferase signal,[15],16 AU (inactive)
